From PubChem BioAssay
This is a sample that favours compounds with a hit; in the whole collection about 3.5% have one here.
MITF primary: inhibitors of human MITF; inhibition, % at 2.6 µM; AlphaScreen MITF homodimerization, bead proximity signal; 0.91% of 650,000 active; O75030; AID 1259374; in the data active = inhibition above about 50%;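 note: 0% = vehicle wells with protein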
GPR151 ag: human GPR151 activation; Q8TDV0; PathHunter beta-arrestin GPR151 cells, luminescence; activation, % at 11.2 µM; 1% of 650,000 active; in the data active = activation above about 4.9%;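 note: 0% = median of compound wells and 100% = cells with positive control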
TEAD-YAP block: TEAD-YAP interaction inhibition. HEK-TIYL cells, TEAD-Gal4/YAP UAS-luciferase luminescence. inhibition, % at 9.12 µM. 1.4% of 640,000 active. AID 1259422; in the data active = inhibition above about 32%;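 note: 0% = median of test compound wells and 100% = reference inhibitor wells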
FBW7 activator: activators of human E3 ligase FBW7. Q969H0. AlphaScreen FBW7–phospho-cyclin E peptide binding, activator screen. normalized activity (activation), % at 26.1 µM. 0.13% of 650,000 active; in the data active = normalized activity above about 1.9%;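 note: purified mutant Fbw7 with reduced substrate affinity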
Target sequence (Q969H0 whole entry, looked up): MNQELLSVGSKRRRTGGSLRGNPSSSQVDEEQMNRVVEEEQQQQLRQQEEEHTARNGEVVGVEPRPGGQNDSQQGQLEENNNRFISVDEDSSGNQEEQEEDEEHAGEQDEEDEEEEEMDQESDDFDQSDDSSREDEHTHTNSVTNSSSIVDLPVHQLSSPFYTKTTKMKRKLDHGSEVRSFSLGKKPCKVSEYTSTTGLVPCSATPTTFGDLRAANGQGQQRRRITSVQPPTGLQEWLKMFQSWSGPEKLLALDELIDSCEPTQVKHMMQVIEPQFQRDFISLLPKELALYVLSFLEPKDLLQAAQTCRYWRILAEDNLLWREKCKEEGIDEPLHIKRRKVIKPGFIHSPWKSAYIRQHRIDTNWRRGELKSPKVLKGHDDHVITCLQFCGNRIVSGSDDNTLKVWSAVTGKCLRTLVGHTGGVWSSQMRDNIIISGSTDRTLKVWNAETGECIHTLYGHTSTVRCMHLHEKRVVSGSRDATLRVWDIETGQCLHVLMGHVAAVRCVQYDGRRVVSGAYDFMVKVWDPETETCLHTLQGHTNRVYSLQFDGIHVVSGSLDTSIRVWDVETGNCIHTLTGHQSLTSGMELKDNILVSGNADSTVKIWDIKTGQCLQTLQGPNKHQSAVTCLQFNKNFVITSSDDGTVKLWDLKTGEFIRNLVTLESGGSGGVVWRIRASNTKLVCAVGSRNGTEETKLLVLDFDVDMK
Active calls of the source: *.

SMILES	MITF primary	GPR151 ag	TEAD-YAP block	FBW7 activator
CCN1CCN(c2c(Cl)cccc2NC(=O)c2ccc(Cl)s2)CC1	8	-1	-3	0
CCN(CC)C(=S)SCC(=O)N1CCc2ccccc2C1	0	0	-2	0
NC(C(=O)N1CCC(Nc2ccc3[nH]ncc3c2)CC1)c1ccc(-c2ccccc2)cc1 (stereo not given)	3	-1	38*	0
Cc1c(C(=O)Nc2ccc(F)cc2F)sc2ncn(CC(=O)N3CCCCC3)c(=O)c12	6	1	-5	0
O=C(CSc1ccsc1[N+](=O)[O-])Nc1cc(F)ccc1F	49	1	32*	0
COc1ccc(-c2nc3ncnc(Nc4cc(OC)c(OC)c(OC)c4)c3[nH]2)cc1	4	-3	50*	0
CCC(=O)NC(c1ccc(OC)cc1)c1c(O)ccc2ccccc12 (stereo not given)	-12	0	52*	0
COc1ccccc1-n1c(SCC(=O)c2ccccc2)nc2c(sc(=S)n2-c2ccccc2)c1=O	-10	-1	-16	0
Cc1ccc(/C=C(\C#N)C(=O)Nc2sc3c(c2C(N)=O)CCCC3)o1	7	0	-11	1
COc1cc(CNc2ccc(N(C)C)cc2)ccc1OCC(=O)NC(C)(C)C	15	1	37*	0
CCC(C)NC(=O)CSc1nnc(-c2ccoc2C)n1Cc1ccco1 (stereo not given)	10	0	-1	0
CCN1C(=O)S/C(=C/c2cc(C)n(-c3ccc(O)cc3)c2C)C1=O	4	0	80*	0
COc1ccc(-n2c(C)cc(C(=O)COC(=O)c3ccc([N+](=O)[O-])o3)c2C)cc1	18	-1	10	0
COc1ccc(C(=O)c2ccc(OC)c(N)c2)cc1N	-10	0	36*	0
CCOC(=O)Cn1ncn(-c2ccc(C(C)C)cc2)c1=O	4	0	0	0
CN1CC[C@@H](Oc2ccnc(C(=O)Nc3ccc4[nH]ncc4c3)c2)C1	11	0	66*	0
C=C1CC[C@H](O)C/C1=C/C=C1\CCCC2(C)C1CCC2C(C)CCCC(C)C (stereo not given in full)	11	1	-5	0
COc1cccc2cc(-c3csc(N)n3)c(=O)oc12	0	-9	49*	0
CCC(=O)Nc1ccc(Oc2ccc3c(c2)C(=O)NC3=O)cc1	-13	1	-2	0
COCCNC(=O)C(=O)NCC1CCCO1 (stereo not given)	6	-1	-1	0
Cc1ccc(-c2nc(Cn3c(=O)n(CC4CCCO4)c(=O)c4ccccc43)c(C)o2)cc1 (stereo not given)	-2	-1	4	0
CCOc1cc(-c2nc3c(=O)n(C)c(=O)nc-3n(C)n2)ccc1OC(C)C	21	-3	95*	0
COc1ccc2cc(-c3nc4ccccc4[nH]3)c(=Nc3cccc(C(F)(F)F)c3)oc2c1	-9	-3	72*	0
CCCOc1ccc2nc(NC(=O)OC)[nH]c2c1	-5	-1	34*	0
c1ccc(-n2cnc3c(NC4CC4)nc(N4CCN(c5ccccn5)CC4)nc32)cc1	16	-1	37*	0
SMILES	MITF primary	GPR151 ag	TEAD-YAP block	FBW7 activator
Cc1cccc(-n2ncc3c(N4CCCC(C)C4)ncnc32)c1 (stereo not given)	-16	-3	96*	0
COc1ccc(OCC(O)Cn2c(C)nc3ccccc32)cc1 (stereo not given)	3	2	44*	0
COc1ccc(/C=C/C(=O)c2cccc(OC)c2)cc1	-1	-1	-16	0
O=C(N/N=C/c1cc([N+](=O)[O-])cc([N+](=O)[O-])c1O)c1ccncc1	11	0	7	0
CCOC(=O)c1c(NC(=O)c2ccc3c(c2)OCO3)sc(C(=O)Nc2ccccc2OC)c1C	-9	0	-6	0
OCCNc1nc(Nc2ccc(-n3ccnc3)cc2)nc2c1ncn2-c1ccsc1	4	1	47*	0
Cc1nc2sccn2c1C(=O)Nc1cccc(OC(F)(F)F)c1	18	0	-5	1.9*
C/C(=N\NC(=O)c1nnn(-c2nonc2N)c1CN1CCCCC1)c1ccc(N)cc1	-15	0	-26	0
Clc1ccccc1-c1ccc(N2CCN(c3ccccn3)CC2)nc1	9	1	-26	0
Cc1ccc(-c2cc3ncc(C#N)c(-c4cccc(C)c4)n3n2)cc1	21	-2	-1	0
CNc1nc2cc([N+](=O)[O-])c([N+](=O)[O-])cc2nc1NC	9	0	57*	0
COc1cc(CNC(=O)c2c(C(F)(F)F)nc3c(OC)cccn23)cc(OC)c1OC	11	-1	0	1.9*
CCCC(=O)N(c1ccc2oc(C)c(C(=O)OCC)c2c1)S(=O)(=O)c1ccc2ccccc2c1	8	-2	4	0
Cc1ccc(C(C)C)c(OCCOCCN2CCNCC2)c1	-4	1	3	0
CNC(=S)N1CCN(c2ccc(C)cc2C)CC1	7	1	1	0
CCC(=O)Nc1ccc(NC(=O)COc2ccccc2Cl)cc1	10	1	2	0
Cc1ccc2nc(-c3cccc(N)c3)[nH]c2c1	0	-8	60*	0
Cc1ccc(NC2C=CS(=O)(=O)C2)cc1C (stereo not given)	7	-3	33*	0
NC(=O)c1nn(-c2ccccc2)nc1/C=C\C(=O)O	20	-1	-8	1
CCOC(=O)N1CCN(c2nc3ccc(Cl)cc3n3cnnc23)CC1	3	0	-2	0
COc1cccc(OC)c1C(=O)N1CC(=O)Nc2ccc(C)cc2C1c1ccc(F)cc1 (stereo not given)	6	0	2	0
CCC(=O)c1ccc2c(c1)OCCO2	-4	-1	5	0
Cc1cc2c(c(=O)o1)C1(C(=O)Nc3ccc(C)c(Br)c31)C(C#N)=C(N)O2 (stereo not given)	4	2	0	0
Cc1c(C(=O)N2CCN(Cc3ccccc3)CC2)sc2ncn(Cc3ccccc3Cl)c(=O)c12	-6	-2	-4	0
NC(=O)c1sc2nc3cc4c(cc3cc2c1N)OCO4	-4	-2	73*	0
SMILES	MITF primary	GPR151 ag	TEAD-YAP block	FBW7 activator
COc1ccc(CCNCc2ccc(N3CCOCC3)cc2)cc1	53*	3	2	0
Cc1occc1C(=O)N/N=C/C1CCCCC1	-10	-6	-46	0
CCC(C)C1(c2ccccc2)SC(NC(C)=O)=NN1C(C)=O (stereo not given)	9	-1	38*	0
Cc1cccc(NC(=O)c2cc(S(=O)(=O)NC3CCCCC3C)ccc2F)c1C (stereo not given)	2	-1	26	0
Cc1cc(C)nc(N/N=C/c2ccc(O)c(O)c2O)n1	52*	2	12	-1
CC(=O)NC(c1ccc(C(C)C)cc1)c1ccc2cccnc2c1O (stereo not given)	24	3	83*	-1
O=C(c1ccccc1)N1CCC(N2CCCCCC2)CC1	20	-1	10	0
CCn1ccc(C(=O)N2CCC(Oc3nc4c(F)cc(F)cc4s3)CC2)n1	7	0	0	2.4*
O=C(/C=C/Nc1ccc(F)cc1Br)c1ccccc1	6	-4	86*	0
